Laboratory results from PubChem BioAssay (Tox21).
Records with an inconclusive call do not appear. Activity calls are given as the source filed them. Unless noted, the call rests on the fitted dose curve.

Legend:
[1] = Nuclear factor erythroid 2-related factor 2/antioxidant responsive element (Nrf2/ARE) small molecule agonists: qHTS cell viability counter screen in human keratinocytes (AID 1919968; active means well fitted cell-killing curve with a large enough effect in the repeat runs; further: nearly all actives have a fitted effect of over 55% in size)
Summary of the method: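 Stably transfected HaCaT (KeratinoSens), 1,500/well. Test agents in DMSO were applied for 23 h, 37 C/5% CO2. CellTiter-Fluor was incubated 1 h before the fluorescence read.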

[2] = molecular target: Gonadotropin-releasing hormone receptor (Homo sapiens) (UniProt P30968); experiment: Human gonadotropin-releasing hormone receptor (GnRHR) small molecule agonists, calcium flux assay in GnRHR-HEK293 cells (AID 1920063); further: nearly all actives have a fitted effect of over 35% in size
Chain of Gonadotropin-releasing hormone receptor (Homo sapiens) (P30968 whole entry, looked up): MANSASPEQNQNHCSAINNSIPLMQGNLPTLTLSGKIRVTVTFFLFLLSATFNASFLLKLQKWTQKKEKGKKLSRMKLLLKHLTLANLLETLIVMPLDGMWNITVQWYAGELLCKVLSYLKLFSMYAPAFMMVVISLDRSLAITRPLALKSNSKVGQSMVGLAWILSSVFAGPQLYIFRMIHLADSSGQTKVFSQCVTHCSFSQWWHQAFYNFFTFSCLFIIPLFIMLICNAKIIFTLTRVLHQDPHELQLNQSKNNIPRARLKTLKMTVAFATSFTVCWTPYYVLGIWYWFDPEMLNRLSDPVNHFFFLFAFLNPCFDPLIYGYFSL
Summary of the method: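 Stable human GnRHR HEK293 line. 18 h plating, then calcium dye for 1 h at 37 C. Agonist-mode compound addition from DMSO stocks; fluorescence monitored 3 min.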

[3] = G protein-coupled receptor (GPCR) small molecule agonists, calcium flux assay: HEK293 wild type cell line counter screen (AID 1920065)
Summary of the method: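 Following 18 h incubation at 37 C/5% CO2, plates got calcium dye for 1 h; compounds, ATP or DMSO were then pinned in and fluorescence followed kinetically (480/540 nm).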

[4] = p53 small molecule agonists, cell-based qHTS assay with human liver microsomes (AID 1963577)
Summary of the method: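 p53RE-bla reporter cells were pre-incubated 5 h at 37 C, then treated with compounds plus human liver microsomes (0.5 mg/mL final) and NADPH (0.5 mg/mL final) for 16 h at 37 C. Beta-lactamase activity was read by LiveBLAzer fluorescence after 2 h at room temperature.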

[5] = p53 small molecule agonists, cell-based qHTS assay with rat liver microsomes (AID 1963578)
Summary of the method: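 p53RE-bla cells were exposed to compounds together with rat liver microsomes (0.5 mg/mL final) and NADPH (0.5 mg/mL final) for 16 h at 37 C, then read by LiveBLAzer beta-lactamase fluorescence after 2 h at room temperature.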

[6] = p53 small molecule agonists, cell-based qHTS assay with human liver microsomes: qHTS cell viability counter screen (AID 1963579); further: nearly all actives have a fitted effect of over 45% in size
Summary of the method: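 p53RE-bla cells (4,000/well) were pre-incubated 5 h at 37 C, then given compounds in DMSO plus human liver microsomes (0.5 mg/mL final) and NADPH (0.5 mg/mL final) for 16 h at 37 C. Viability was read by CellTiter-Glo luminescence.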

[7] = p53 small molecule agonists, cell-based qHTS assay with rat liver microsomes: qHTS cell viability counter screen (AID 1963580); further: nearly all actives have a fitted effect of over 45% in size
Summary of the method: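 Rat liver microsome (0.5 mg/mL final) and NADPH (0.5 mg/mL final) co-incubation with compounds for 16 h at 37 C on HCT-116 p53RE-bla cells; cytotoxicity taken from intracellular ATP luminescence.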

[8] = p53 small molecule agonists, cell-based qHTS assay (AID 1963582; active means well fitted activation curve with a large enough effect in the signal ratio in the repeat runs, not every such curve was filed as active; the % refers to the signal ratio)
Summary of the method: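 Measured: fluorescence from cleaved LiveBLAzer substrate. System: p53RE-bla cells, 16 h compound treatment at 37 C, 2 h substrate step at room temperature.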

[9] = molecular target: 5-hydroxytryptamine receptor 2A (Homo sapiens) (UniProt P28223); experiment: 5-hydroxytryptamine receptor 2A (HTR2A) small molecule antagonists, cell-based qHTS assay (AID 1963586); further: nearly all actives have a fitted effect of over 45% in size
Chain of 5-hydroxytryptamine receptor 2A (Homo sapiens) (P28223 whole entry, looked up): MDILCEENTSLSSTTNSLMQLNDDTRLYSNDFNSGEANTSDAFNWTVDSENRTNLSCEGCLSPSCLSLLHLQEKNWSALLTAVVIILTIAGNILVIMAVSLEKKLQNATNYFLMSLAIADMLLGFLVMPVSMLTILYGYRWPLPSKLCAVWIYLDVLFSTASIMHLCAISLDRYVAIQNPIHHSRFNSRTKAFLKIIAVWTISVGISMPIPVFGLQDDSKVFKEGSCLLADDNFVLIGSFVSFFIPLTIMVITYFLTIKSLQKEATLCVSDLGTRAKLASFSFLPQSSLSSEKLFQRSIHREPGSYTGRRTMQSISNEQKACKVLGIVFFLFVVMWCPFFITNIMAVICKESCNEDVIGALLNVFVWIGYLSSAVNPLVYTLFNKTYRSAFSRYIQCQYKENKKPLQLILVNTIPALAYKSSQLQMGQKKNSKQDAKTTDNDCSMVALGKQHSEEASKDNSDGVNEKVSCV
Summary of the method: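 CHO cells stably expressing human HTR2A were plated for 18 h at 37 C, then loaded with calcium dye for 1 h. Compounds were preincubated 5 min at room temperature before DOI (4 nM solution) was added. Kinetic fluorescence was read for 3 min.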

[10] = molecular target: 5-hydroxytryptamine receptor 2A (Homo sapiens) (UniProt P28223); experiment: 5-hydroxytryptamine receptor 2A (HTR2A) small molecule agonists, cell-based qHTS assay (AID 1963587); further: nearly all actives have a fitted effect of over 30% in size
Summary of the method: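 Kinetic calcium-flux fluorescence (2 min, 1 sec intervals) after compound addition in agonist mode. HTR2A-CHO cells were cultured 18 h, then dye-loaded 1 h at 37 C.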

[11] = molecular target: Muscarinic acetylcholine receptor M1 (Homo sapiens) (UniProt P11229); experiment: Cholinergic receptor muscarinic 1 (CHRM1) small molecule antagonists, cell-based qHTS assay (AID 1963588); further: nearly all actives have a fitted effect of over 40% in size
Chain of Muscarinic acetylcholine receptor M1 (Homo sapiens) (P11229 whole entry, looked up): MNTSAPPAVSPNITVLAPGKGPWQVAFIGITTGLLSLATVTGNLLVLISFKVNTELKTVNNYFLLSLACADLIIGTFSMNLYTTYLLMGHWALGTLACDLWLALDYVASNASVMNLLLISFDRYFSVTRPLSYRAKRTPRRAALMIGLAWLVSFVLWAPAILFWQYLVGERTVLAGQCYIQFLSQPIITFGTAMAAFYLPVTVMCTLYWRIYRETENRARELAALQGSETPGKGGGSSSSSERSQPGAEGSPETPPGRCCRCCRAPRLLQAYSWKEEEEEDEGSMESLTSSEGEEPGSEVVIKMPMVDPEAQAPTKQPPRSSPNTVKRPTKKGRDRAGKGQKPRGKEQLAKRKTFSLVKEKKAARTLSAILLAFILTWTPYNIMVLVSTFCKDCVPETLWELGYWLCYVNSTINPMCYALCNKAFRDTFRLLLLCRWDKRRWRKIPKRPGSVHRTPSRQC
Summary of the method: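 Compounds were tested at 15 concentrations in three independent runs. Dye-loaded CHRM1-CHO cells were exposed 5 min at room temperature before stimulation by acetylcholine added at 50nM. Intracellular calcium was read kinetically on FDSS for 3 min.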

[12] = molecular target: Muscarinic acetylcholine receptor M1 (Homo sapiens) (UniProt P11229); experiment: Cholinergic receptor muscarinic 1 (CHRM1) small molecule agonists, cell-based qHTS assay (AID 1963589); further: nearly all actives have a fitted effect of over 35% in size
Summary of the method: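 Kinetic fluorescence (1 s intervals) of calcium-sensitive dye in human M1 CHO cells after compound addition; cells pre-incubated 18 h at 37 C/5% CO2 and dye-loaded 1 h.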

[13] = cAMP Responsive Elements (CRE) small molecule antagonists, cell-based qHTS assay (AID 1963591; active means well fitted inhibition curve with a large enough effect in the signal ratio in the repeat runs, not every such curve was filed as active; the % refers to the signal ratio)
Summary of the method: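 Reporter line CRE-bla HEK 293T in dialyzed-FBS DMEM; cells preincubated 18 h, treated 3 h with compound plus NKH477 (0.25 uM final); LiveBLAzer FRET, 2 h RT.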

[14] = molecular target: Beta-2 adrenergic receptor (Homo sapiens) (UniProt P07550); experiment: Adrenergic beta2 receptor (ADRB2) small molecule antagonists, cell-based qHTS assay (AID 1963592); further: series mostly up to about 92 µM; nearly all actives have a fitted effect of over 50% in size
Chain of Beta-2 adrenergic receptor (Homo sapiens) (P07550 whole entry, looked up): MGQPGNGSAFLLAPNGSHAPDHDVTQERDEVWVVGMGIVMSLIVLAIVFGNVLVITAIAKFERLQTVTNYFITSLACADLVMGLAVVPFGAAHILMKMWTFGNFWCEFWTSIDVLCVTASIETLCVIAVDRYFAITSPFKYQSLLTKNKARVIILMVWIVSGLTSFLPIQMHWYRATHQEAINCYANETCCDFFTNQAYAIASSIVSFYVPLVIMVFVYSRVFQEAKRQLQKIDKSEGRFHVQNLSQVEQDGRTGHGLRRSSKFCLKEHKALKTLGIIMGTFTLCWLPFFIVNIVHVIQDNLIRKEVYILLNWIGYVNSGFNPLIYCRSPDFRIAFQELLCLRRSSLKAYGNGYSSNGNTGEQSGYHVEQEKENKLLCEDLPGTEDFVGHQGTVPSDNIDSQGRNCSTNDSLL
Summary of the method: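 Assay format: CHO-ADRB2 cells, 18-20hr seeding at 37C/5% CO2, then compound plus 1nM isoproterenol agonist mix for 0.5hr RT. Homogeneous time-resolved fluorescence cAMP detection after 1hr, expressed as 665/615 nm ratio.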

[15] = molecular target: Beta-2 adrenergic receptor (Homo sapiens) (UniProt P07550); experiment: Adrenergic beta2 receptor (ADRB2) small molecule agonists, cell-based qHTS assay (AID 1963593);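 further: CHO cells stably overexpressing human ADRB2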
Summary of the method: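 CHO cells stably over-expressing ADRB2 were plated overnight at 37C, then dosed with compounds plus a stimulation mix containing 100uM IBMX and 25uM Ro-20-1724 for 0.5hr at room temperature. cAMP was measured by HTRF competition, 1hr.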

[16] = molecular target: D(2) dopamine receptor (Homo sapiens) (UniProt P14416); experiment: Dopamine D2 receptor (DRD2) small molecule agonists, cell-based qHTS assay (AID 1963594); further: nearly all actives have a fitted effect of over 35% in size
Chain of D(2) dopamine receptor (Homo sapiens) (P14416 whole entry, looked up): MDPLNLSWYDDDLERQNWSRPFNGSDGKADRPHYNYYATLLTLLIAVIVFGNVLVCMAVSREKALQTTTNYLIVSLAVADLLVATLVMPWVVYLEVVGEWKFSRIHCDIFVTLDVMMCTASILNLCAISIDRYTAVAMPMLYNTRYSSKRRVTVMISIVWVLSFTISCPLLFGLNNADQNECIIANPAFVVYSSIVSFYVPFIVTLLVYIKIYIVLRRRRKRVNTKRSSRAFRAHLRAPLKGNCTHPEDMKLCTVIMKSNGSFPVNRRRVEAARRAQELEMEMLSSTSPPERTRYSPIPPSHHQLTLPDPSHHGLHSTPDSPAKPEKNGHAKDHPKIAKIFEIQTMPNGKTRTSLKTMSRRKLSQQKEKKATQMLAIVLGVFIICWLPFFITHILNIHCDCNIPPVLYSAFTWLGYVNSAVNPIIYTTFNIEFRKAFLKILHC
Summary of the method: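 cAMP accumulation in DRD2-HEK293 cells measured by HTRF after 1 h detection; compounds added 10 min before NKH477 (200nM […]) forskolin-analogue stimulation, 30 min at room temperature, with Ro20-1724 present at 0.1 mM final.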

[17] = molecular target: D(2) dopamine receptor (Homo sapiens) (UniProt P14416); experiment: Dopamine D2 receptor (DRD2) small molecule antagonists, cell-based qHTS assay (AID 1963595; active means well fitted inhibition curve with a large enough effect in the signal ratio in the repeat runs, with a control signal flat; the % refers to the signal ratio)
Summary of the method: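 Readout: HTRF cAMP, cAMP-d2 competing with cellular cAMP for anti-cAMP cryptate, read after 1 h. Cells: DRD2-HEK293. Conditions: 0.1 mM Ro20-1724, 12 nM quinpirole, 200 nM NKH477, 30 min RT.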

[18] = p53 small molecule agonists, cell-based qHTS assay: qHTS cell viability counter screen (AID 1963581); further: nearly all actives have a fitted effect of over 45% in size
Summary of the method: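 qHTS counter screen: 16 h compound exposure at 37 C of p53RE-bla HCT-116 cells (4,000 per well, seeded 5 h prior), cell viability by ATP luminescence.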

[19] = cAMP Responsive Elements (CRE) small molecule agonists, cell-based qHTS assay (AID 1963590)
Summary of the method: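 Test agents in DMSO were incubated 3 h at 37 C/5% CO2 with CRE-bla HEK 293T cells seeded 18 h earlier; LiveBLAzer B/G FRET substrate was added and read after 2 h at room temperature.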
On the % scale 0 is the no-effect control and ±100 the full control effect.

CC(=O)[O][Al]
inactive: Potency [1] | Potency [2] | Potency [3] | Potency [4] | Potency [5] | Potency [6] | Potency [7] | Potency [8] | Potency [9] | Potency [10] | Potency [11] | Potency [12] | Potency [13] | Potency [14] | Potency [15] | Potency [16] | Potency [17]

Nc1ccc(C(=O)Nc2ccccc2N)cc1
inactive: Potency [1] | Potency [2] | Potency [3] | Potency [4] | Potency [5] | Potency [6] | Potency [7] | Potency [18] | Potency [8] | Potency [9] | Potency [10] | Potency [11] | Potency [12] | Potency [19] | Potency [14] | Potency [17]

CN(C)CCCCCCN(C)C
inactive: Potency [1] | Potency [2] | Potency [3] | Potency [9] | Potency [10] | Potency [11] | Potency [12] | Potency [19] | Potency [13] | Potency [14] | Potency [15] | Potency [16] | Potency [17]

Nc1c(Cl)cc(Cl)cc1[N+](=O)[O-]
inactive: Potency [1] | Potency [2] | Potency [3] | Potency [4] | Potency [5] | Potency [6] | Potency [18] | Potency [8] | Potency [9] | Potency [10] | Potency [11] | Potency [19] | Potency [14] | Potency [15] | Potency [16] | Potency [17]

CCN(Cc1ccncc1)C(=O)C(CO)c1ccccc1 (centres undefined)
inactive: Potency [1] | Potency [2] | Potency [3] | Potency [4] | Potency [5] | Potency [6] | Potency [7] | Potency [18] | Potency [8] | Potency [19] | Potency [13] | Potency [14] | Potency [15] | Potency [16]

CCCCCCCCCCC1CO1 (centres undefined)
inactive: Potency [1] | Potency [2] | Potency [3] | Potency [4] | Potency [6] | Potency [7] | Potency [18] | Potency [8] | Potency [9] | Potency [10] | Potency [12] | Potency [19] | Potency [13] | Potency [14] | Potency [17]

C=CCCCCCCCCCCCCCC
inactive: activity change, negative = cytotoxicity [1] 5.7% [at 19 µM] | activity change [2] 0.565% [at 11.8 µM, stronger effect = higher value] | activation [3] 0.0173% [at 11.8 µM] | activity change, negative = cytotoxicity [6] 3.4% [at 13.5 µM] | activity change, negative = cytotoxicity [7] -3.36% [at 13.5 µM] | activity change, negative = cytotoxicity [18] -15.7% [at 13.5 µM] | activity, negative = inhibition [9] 4.99% [at 12.7 µM] | activation [10] 4.53% [at 15.9 µM] | activity, negative = inhibition [11] -25.1% [at 12.6 µM] | activation [12] -0.058% [at 15.8 µM] | activity change, negative = inhibition [13] -3.11% [at 18.9 µM] | activity change, negative = inhibition [14] 8.54% [at 19 µM] | activation [16] -4.33% [at 19 µM] | activity change, negative = inhibition [17] -4.22% [at 18.9 µM]

CCO/C=C1\N=C(c2ccccc2)OC1=O
inactive: Potency [1] | Potency [2] | Potency [4] | Potency [5] | Potency [6] | Potency [7] | Potency [18] | Potency [10] | Potency [11] | Potency [12] | Potency [13] | Potency [14] | Potency [16] | Potency [17]
